Results from PubChem BioAssay AID1346428 (National Center for Advancing Translational Sciences (NCATS), 2018).
“And” between values parts separate entries of the source, which are not always exact repeats. Equal entries are not always repeated. Out of some 48,000 compounds screened, about 1,200 (2.5%) were called active. About 2% were inconclusive and are not listed.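 How the source made its calls: active means activation of at least 60% and not above a set upper limit (about 1 call in 100 departs from these limits); inconclusive means activation of 40% to 60%, or above that upper limit; inactive means activation under 40%.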 Shown is part of a subset that was picked to be rich in actives. More than one record can exist for a structure, and the calls need not agree.

Target: Probable G-protein coupled receptor 32 (Homo sapiens) (UniProt O75388)
Sequence (O75388 whole entry, looked up): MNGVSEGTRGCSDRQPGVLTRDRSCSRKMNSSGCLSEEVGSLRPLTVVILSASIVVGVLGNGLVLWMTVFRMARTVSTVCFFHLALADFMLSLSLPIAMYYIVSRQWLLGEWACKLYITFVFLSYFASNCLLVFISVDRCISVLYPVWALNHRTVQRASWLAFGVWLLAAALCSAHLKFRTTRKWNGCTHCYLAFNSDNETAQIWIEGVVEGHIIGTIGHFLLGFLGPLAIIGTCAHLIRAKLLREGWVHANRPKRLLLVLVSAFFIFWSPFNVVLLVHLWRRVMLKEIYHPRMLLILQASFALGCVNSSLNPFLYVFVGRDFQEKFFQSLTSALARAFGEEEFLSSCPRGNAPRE
Assay: qHTS for Agonists of Human Resolvin D1 Receptor DRV1; further: 0% is about no effect
Settings: CHO-K1 GPR32 beta-arrestin PathHunter luminescence, 90 min; at 76.9 µM; stronger effect = higher value; zero percent set by DMSO-only wells
How it was run: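 Luminescent readout of beta-Gal complementation quantifies ligand-induced beta-arrestin association with GPR32 in CHO-K1 cells; 90 min compound incubation at 37 °C, detection 1 h at room temperature.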

Row | Compound | activation
1 | COc1ccc(CC(=O)Nc2ccc(-c3nc4ccccc4s3)c(C)c2)cc1 | 27.8% (inactive)
2 | CCOC(=O)c1c(NC(=O)COc2cc(C)ccc2C(C)C)sc(C)c1C | -11% (inactive)
3 | Cc1cc(C)cc(OCC(=O)Nc2nc(-c3ccc(F)cc3)ns2)c1 | 4.54% (inactive)
4 | Cc1ccccc1C(=O)NCc1nc(-c2ccc(Cl)cc2)no1 | -2.46% (inactive)
5 | CCOc1ccc(C2CC(=O)c3c([nH]c(C(=O)OCc4ccccc4)c3C)C2)cc1 (stereo not given) | 49.1% (inactive)
6 | O=C(Nc1nnc(S(=O)(=O)N2CCOCC2)s1)c1cccc(Br)c1 | 93.4% (active)
7 | O=C(Nc1nnc(S(=O)(=O)N2CCCCCC2)s1)c1cccc(Br)c1 | 115% (active)
8 | O=C(Nc1nnc(S(=O)(=O)N2CCCc3ccccc32)s1)c1cccc(F)c1 | 45.3% (inactive)
9 | CC1=C(c2ccc(Cl)cc2)S(=O)(=O)N=C1N1CCN(c2cc(C)ccc2C)CC1 | -14.2% (inactive)
10 | COC(=O)c1ccc2c(c1)N(CC(=O)Nc1ccc(C)c(C)c1)C(=O)c1ccccc1S2 | -13.7% (inactive)
11 | CC(=O)c1ccc(S(=O)(=O)N2CCC(Oc3ccc(-n4cnnn4)cc3)CC2)cc1 | -8.41% (inactive)
12 | CCn1cc(C(=O)N2CCN(c3cc(Cl)ccc3C)CC2)c(=O)c2cc(S(=O)(=O)N3CCCC3)ccc21 | -4.63% (inactive)
13 | COc1cccc(CNC(=O)Cn2ncn3c(cc4ccccc43)c2=O)c1 | -1.19% (inactive)
14 | CCCCC12CN3CC(C)(CN(C1)C3c1ccc(O)c(OC)c1)C2=O (stereo not given) | -20.2% (inactive)
15 | Cc1ccccc1Cn1nc(C)c(NC(=O)c2cc(-c3ccc(F)cc3)on2)c1C | 6.09% (inactive)
16 | O=C(NCCc1ccccc1)c1ccc2c(c1)N(Cc1ccccc1)C(=O)c1ccccc1S2(=O)=O | 92.4% (active)
17 | CCN(CCCNC(=O)Cn1ncc2c3ccccc3n(C)c2c1=O)Cc1ccccc1 | -3.31% (inactive)
18 | CCc1cccc(CC)c1NC(=O)Cn1c(=O)c(-c2cc(C)ccc2NC(C)=O)nc2ccccc21 | -6.44% (inactive)
19 | CCCS(=O)(=O)c1ncc(Cl)c(C(=O)Nc2scc(-c3ccccc3)c2C(=O)OCC)n1 | 97.2% (active)
20 | CCOC(=O)N1CCc2c(sc3c2c(=O)n(-c2ccc(CC)cc2)c(=O)n3C)C1 | -6.72% (inactive)
21 | CN1CCC[C@@H]1CCO[C@](C)(c1ccccc1)c1ccc(Cl)cc1 | 68.2% (active)
22 | Cc1ccc(C)c(S(=O)(=O)n2nc(C)c(S(=O)(=O)N3CCC(C)CC3)c2C)c1 | -11.2% (inactive)
23 | O=C(Nc1nnc(C2CC(=O)N(c3ccc(Cl)cc3)C2)s1)c1ccco1 (stereo not given) | -14.5% (inactive)
24 | COc1ccccc1-c1cc2nc(C)c(CCC(=O)O)c(C)n2n1 | -0.841% (inactive)
25 | Cc1cc(Nc2cccc(C(F)(F)F)c2)nc2ccc(NC(=O)c3ccc(=O)[nH]c3)cc12 | 112% (active)
26 | CCC(=O)N1CCc2cc(S(=O)(=O)NC(C(=O)NCCc3ccc(C)cc3)C(C)C)ccc21 (stereo not given) | -8.05% (inactive)
27 | COc1ccc(NC(=O)CCCN2C(=O)CCn3nc(-c4cn(C)c5ccccc45)cc32)cc1OC | 17.2% (inactive)
28 | COc1cccc(Cn2c(SCc3ccc(C(=O)N4CCCCC4)cc3)nc3ccncc32)c1 | 30.7% (inactive)

Row | Compound | activation
29 | Cc1nnc(SCc2cc(=O)c3cc(F)ccc3[nH]2)n1C | -15.5% (inactive)
30 | CCC1CCCCN1Cc1c(O)ccc2c(=O)c(Oc3ccccc3Cl)c(C(F)(F)F)oc12 (stereo not given) | 102% (active)
31 | COc1ccc(C)cc1Nc1nc2ccccc2c2nnc(C)n12 | 9.83% (inactive)
32 | Cc1ccc(NC(=O)c2nc(S(=O)(=O)Cc3cccc(C)c3)ncc2Cl)cc1 | -21.8% (inactive)
33 | CSc1ccc(CCNC(=O)c2ccc3c(c2)nc2n3CCOC2)cc1 | -8.85% (inactive)
34 | Cc1cc2nc(NC(=O)c3ccc(S(=O)(=O)N4CCOCC4)cc3)sc2cc1C | -4.68% (inactive)
35 | CC(C)(C)OC(=O)N1CCC(c2c(C(=O)Nc3ccc4c(c3)OCO4)cnn2-c2ccccc2)CC1 | 3.59% (inactive)
36 | COc1ccc(C(=O)Nc2ccc(-n3nncc3-c3ccccc3)cc2)cc1OC | -15.2% (inactive)
37 | Cc1ccc(Oc2c(C(F)(F)F)oc3c(CN4CCCCC4)c(O)ccc3c2=O)cc1 | -34.2% (inactive)
38 | COC(=O)c1cc(S(=O)(=O)N2CCN(c3cc(Cl)ccc3C)CC2)c[nH]1 | 13.7% (inactive)
39 | Cc1ccc(N(CC(=O)Nc2cc(C)cc(C)c2)S(=O)(=O)c2cccc3nonc23)cc1 | -3.71% (inactive)
40 | Cc1ccc(Cl)cc1N1CCN(S(=O)(=O)c2cc3[nH]c(=O)c(=O)[nH]c3cc2C)CC1 | 97% (active)
41 | Cc1oc2ccc(O)c(CN3CCCCC3)c2c1C(=O)Nc1cccc(C(F)(F)F)c1 | 106% (active)
42 | COc1cccc(CNC(=O)c2cc(=O)[nH]c3ccc(S(=O)(=O)N4CCCCC4)cc23)c1 | -3.54% (inactive)
43 | COc1ccc(Cl)cc1N(C)C(=O)c1cc2c(=O)oc3ccc(C)cc3c2s1 | 29.1% (inactive)
44 | COC(=O)c1ccc(NC(=O)CCc2c(C)nc3c(c(C)nn3-c3ccc(C)cc3)c2C)cc1 | -18.2% (inactive)
45 | CCOC(=O)c1c(NC(=O)/C(C#N)=C/c2ccccc2)sc2c1CCC2 | 13.3% (inactive)
46 | Cc1ccc(NC(=O)c2ccc(CN3CC(=O)N4CCCCC4C3=O)cc2)c(Cl)c1 (stereo not given) | -8.29% (inactive)
47 | CCCC(C(=O)OCCN(CC)CC)(c1ccccc1)c1ccccc1 | 60.2% (active) and -17.3% (inactive)
48 | Cc1oc2ccc(O)c(CN3CCOCC3)c2c1C(=O)Nc1cccc(Cl)c1C | 18.4% (inactive)
49 | COc1cccc(-c2cc(C(=O)Nc3ccc(C)cc3)[nH]n2)c1 | 64.6% (active)
50 | COc1ccc(-c2onc(C)c2C)cc1S(=O)(=O)NCCc1ccccc1 | 3.28% (inactive)
51 | CCOC(=O)c1ccc(NC(=O)c2nc(SCc3ccc(F)cc3)ncc2Cl)cc1 | -27.7% (inactive)
52 | Cc1ccccc1OCc1ccc(-c2nc(C#N)c(N3CCCCC3)o2)o1 | -28.2% (inactive)
53 | CCOCCn1ccc2c(OCC(=O)NCc3ccc(C)cc3)cccc2c1=O | -7.09% (inactive)
54 | Cc1ccc(C)c(N2CCN(CCCNC(=O)Nc3ccc(Cl)cc3)CC2)c1 | 37.2% (inactive)
55 | Cn1c(=O)sc2cc(NS(=O)(=O)c3ccc(C(C)(C)C)cc3)ccc21 | -13.3% (inactive)
